Here are results for 38 compounds from ChEMBL document CHEMBL1157539, “Thousands of chemical starting points for antimalarial lead identification” (Nature, 2010).

Values joined by “and” are separate entries in the source; they are usually repeats but may differ in a detail not shown here. Identical values can stand only once.

This assay has as its system HepG2. In words: GSK_TCMDC: Percent inhibition of human HepG2 cell line. Test compounds present at 10uM. The assay is classed as functional.
In turn, `COCCSc1ccc(CC(C)NCC(O)c2cccc(Cl)c2)cc1.Cl` (stereo not drawn) came in with an Inhibition of 2%. To `CNCCCCCCOc1ccc(CC(C)NCC(O)c2cccc(C(F)(F)F)c2)cc1.Cl` (stereo not drawn) belongs 99%; to `O=C(C=Cc1ccc(-c2ccccc2)cc1)NC1CCC(CN2CCC(c3c[nH]c4ccccc34)CC2)CC1` (stereo not drawn), 97% and 43%; to `COCC(=O)N(Cc1ccccc1-c1cccc(CNCCc2ccccc2)c1)C1CCN(Cc2ccccc2)CC1.O=C(O)C(F)(F)F`, 21%. `CC[C@H]1CN2CC[C@H]1C[C@H]2[C@H](O)c1cc(-c2ccc(F)cc2)nc2ccc(OC)cc12.Cl` gave an Inhibition of 34%.

`O=C1NCN(c2ccc(O)cc2)C12CCN(CCCC(c1ccc(F)cc1)c1ccc(F)cc1)CC2`: the Inhibition worked out at 20%.

As to `O=C(Nc1ccc(Oc2ccccc2)cc1)N1CCC(CN2CCC(c3c[nH]c4ccccc34)CC2)CC1`, the Inhibition is given as 53%. For the compound `CC[C@H]1CN2CC[C@H]1C[C@H]2[C@H](O)c1cc(-c2ccc(OC(F)(F)F)cc2)nc2ccc(OC)cc12.Cl`, the Inhibition was 24%. `CN(c1cc(NC(=O)c2ccc(F)cc2)ccn1)C1CCN(Cc2ccc(C#N)cc2)CC1.O=C(O)C(F)(F)F` gave an Inhibition of 13%. `CC[C@H]1CN2CC[C@H]1C[C@H]2[C@H](O)c1cc(N2CCC3CCCCC3C2)nc2ccc(OC)cc12` (stereo partly drawn) showed an Inhibition of 50%. For the compound `CC[C@H]1CN2CC[C@@H]1C[C@H]2[C@H](O)c1ccnc2ccc(Cl)cc12.Cl`, the Inhibition is on record as 0%.

For the compound `CN(c1cc(NC(=O)c2ccccc2)ccn1)C1CCN(Cc2cccc(F)c2)CC1.O=C(O)C(F)(F)F`, the Inhibition turned out to be 0%. The result for `O=C(c1cc(C(=O)NCc2ccc(Cl)cc2)c(=O)n(Cc2ccc(Cl)cc2)c1)c1cc(F)ccc1O` reads 7%; that for `CCCCCCCc1cc(=O)c2ccccc2[nH]1`, 5%; that for `O=C(C=C1c2ccccc2-c2ccccc21)NC1CCC(CN2CCC(c3c[nH]c4ccccc34)CC2)CC1` (stereo not drawn), 21% and 54%. The result for `Br.CC[C@H]1CN2CCc3cc(OC)c(OC)cc3[C@@H]2C[C@@H]1C[C@H]1NCCc2c1cc(OC)c(O)c2I` reads 54%; that for `OC(CNC1CCCCC1)c1ccc(Cl)c(Cl)c1` (stereo not drawn), 17%; that for `O=C(/C=C/c1cccc2ccccc12)NC1CCC(CN2CCC(c3c[nH]c4ccccc34)CC2)CC1` (stereo not drawn), 45% and 53%. Regarding `O=C(/C=C/c1ccc([N+](=O)[O-])cc1)NC1CCC(CN2CCC(c3c[nH]c4ccccc34)CC2)CC1` (stereo not drawn), the Inhibition is 30% and 34%.

`C#CCN1CCC2=C(C1)c1c(O)cc(C(C)CCCc3ccc(F)cc3)cc1OC2(C)C` (stereo not drawn) yielded an Inhibition of 1%. Regarding `CCCCc1ccc2[nH]cc(C3=CCN(C)CC3)c2c1Br`, the Inhibition is reported as 37%. To `COc1cc(C=CC(=O)N2CCC(CN3CCC(c4c[nH]c5ccccc45)CC3)CC2)ccc1O` belongs 11%; to `CCCCCCCCNCC(O)c1ccc(Cl)c(Cl)c1.Cl` (stereo not drawn), 0%. The result for `O=C(CCC(=O)c1ccc2c3c(cccc13)CC2)NC1CCC(CN2CCC(c3c[nH]c4ccccc34)CC2)CC1` (stereo not drawn) reads 34%; that for `CC(C)CCNC(=O)c1cc(C(=O)c2cc(F)ccc2O)cn(CCC(C)C)c1=O`, 14%; that for `CC(=O)C1(c2ccccc2)CCN(CCC2(c3ccc(Cl)c(Cl)c3)CN(C(=O)CC(C)C)CCO2)CC1` (stereo not drawn), 7%. Take `O=C(C=Cc1ccccc1Br)NC1CCC(CN2CCC(c3c[nH]c4ccccc34)CC2)CC1` (stereo not drawn): the Inhibition is 36% and 43%. The result for `CCCc1c(C(=O)NC2CCC(CN3CCC(c4c[nH]c5ccccc45)CC3)CC2)cnn1-c1ccc(Cl)cc1` (stereo not drawn) reads 53%; that for `O=C(CCCCCc1ccccc1)NC1CCC(CN2CCC(c3c[nH]c4ccccc34)CC2)CC1` (stereo not drawn), 34%; that for `CC[C@H]1CN2CCc3cc(OC)c(OC)cc3[C@@H]2C[C@@H]1C[C@H]1NCCc2c1cc(OC)c(OC)c2Br`, 45%.

`COc1cccc(C2(C)CCN(CCCCNC(=O)c3ccc(NC(=O)c4ccc(Cl)cc4)cc3)CC2)c1.Cl` came in with an Inhibition of 19%. As for `CC[C@H]1CN2CC[C@@H]1C[C@H]2[C@H](O)c1cc(N2CCC(C(N)=O)CC2)nc2ccc(OC)cc12`, the Inhibition stood at 17%.

As to `Cc1ccc(CC(C)NCC(O)c2cccc(C#N)c2)cc1` (stereo not drawn), the Inhibition is 2%. The result for `CC[C@H]1CN2CC[C@H]1C[C@@H]2[C@H](O)c1ccnc2ccc(O)cc12` reads 0%; that for `CN(C)c1cccc(NC(=O)N[C@H]2N=C(c3ccccc3)c3ccccc3N(CC(=O)N3CCCC3)C2=O)c1`, 0%. The result for `CC(C)CNCc1ccc(-c2ccc(CN(C(=O)Nc3ccccc3)C3CCN(Cc4ccccc4)CC3)cc2)cc1.O=C(O)C(F)(F)F` reads 27%; that for `Br.CC(Cc1ccc(CSC(C)C)cc1)NCC(O)c1cccc(Cl)c1` (stereo not drawn), 11%; that for `Cc1ccc(C[C@@H](C)NC[C@H](O)c2cccc(C(F)(F)F)c2)cc1.O=C(O)/C=C/C(=O)O`, 10%.
